# Cy5 interf NS3h – Cy5 fluorescence quenchers or enhancers, artefact control for HCV NS3 helicase inhibitor project, biochemical, ChemBridge library, Cy5 readout | Cy5-dT15 DNA with NS3h, fluorescence interference; actives lie on both sides; signal over control mean, under 1 quenches | fluorescence interference ratio at 100 µM | 6% of 16,000 active | AID 720488, 2013;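 active = compound fluorescence over control fluorescence at most 0.8, a quencher, or at least a set upper limit, an enhancer; inactive = ratio between 0.8 and the set upper limit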
# HCV NS3h FP – HCV NS3 helicase inhibitors, primary screen, biochemical, fluorescence polarization, ChemBridge library; Hepatitis C virus NS3 helicase; NS3h Cy5-dT15 DNA binding; inhibition, % at 100 µM; 1.6% of 16,000 active; AID 687043, 2013;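 active = inhibition above the average over every tested compound plus 3 SD, cut at about 40% in these data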
# Active calls of the source: *. Only some compounds are listed: those with a hit (about 7.6% of all), similar ones and a draw of the others.
SMILES,Cy5 interf NS3h,HCV NS3h FP
Cc1ccc(OCCSc2nnnn2-c2ccccc2)cc1,0.97,-3.8
Cc1cc(/C=N\n2cnnc2)c(C)n1-c1ccc(I)cc1,0.997,-1.8
Cc1ccc2ccc(S(=O)(=O)n3nc(C)cc3C)cc2c1,1.01,6.7
CC(=O)N/C(=C\c1cccc([N+](=O)[O-])c1)C(=O)NC(C)C,1,5.7
COc1ccc(/C=C(\C#N)C(=O)Nc2ccc(F)cc2)cc1C,1.03,9.6
O=C(Nc1ccc(Cl)c(Cl)c1)Nc1nnc(SCc2ccccc2)s1,1.02,6.1
Cn1c2ccccc2c2cc(C3Nc4ccccc4C(=O)N3Cc3ccco3)ccc21 (configuration not stated),0.98,10.2
O=C(c1ccccc1Br)N1N=C(c2ccccc2)CC1(O)C(F)(F)F (configuration not stated),0.794*,4.8
O=C(C=C(O)c1ccc(F)cc1)C(F)(F)F,0.944,5.9
COc1cc(/C=C2\SC(=S)NC2=O)ccc1Oc1ccc([N+](=O)[O-])cn1,0.893,-2.8
C/C(=N\N=C1/c2ccccc2C(=O)C1C(=O)C(c1ccccc1)c1ccccc1)c1cccs1 (configuration not stated),0.684*,4.0
COc1ccc(-c2noc(-c3ccc(C(C)(C)C)cc3)n2)cc1OC,0.949,22.4
COc1ccc(C(=O)Nc2ccc(C(N)=O)cc2)cc1[N+](=O)[O-],0.782*,-1.6
O=C(NCCCO)C(=O)Nc1ccccc1,1.08,1.7
O=C1NN(c2ccccc2)C(=O)/C1=C/c1cc([N+](=O)[O-])c(Cl)cc1Cl,0.893,38.6
COc1cc([N+](=O)[O-])ccc1-c1ccc(/C=C2\C(=O)NC(=S)N(c3ccc(C)cc3)C2=O)o1,1.12,23.3
CC(=O)Nc1ccc(S(=O)(=O)NNC(=O)c2ccccc2Cl)cc1,0.746*,15.0
O=C(Nc1ccc(F)cc1)c1ccc([N+](=O)[O-])cc1,1.05,-10.7
COc1cc(/C=C2\C(=O)NN(c3ccccc3)C2=O)ccc1OCc1ccccc1F,0.565*,35.6
CCN1C(=O)/C(=C\c2ccc(N(C)C)cc2)SC1=S,1.22*,10.9
COc1ccc(C2CC(O)C(C)C(c3ccc(OC)cc3)N2)cc1 (configuration not stated),0.726*,15.9
Cc1c(C(=O)Nc2ccc([N+](=O)[O-])cc2)cnn1-c1ccccc1,0.578*,5.0
O=C(c1ccccc1F)N1CCN(c2ccc(C(F)(F)F)cc2[N+](=O)[O-])CC1,0.86,5.8
C=CCNC(=O)c1ccc(-c2ccc([N+](=O)[O-])cc2)o1,0.961,24.1
COc1ccc(C(=O)Nc2ccc(C(C)C)cc2)cc1[N+](=O)[O-],0.982,7.1
SMILES,Cy5 interf NS3h,HCV NS3h FP
Cc1ccc(S(=O)(=O)N=C2C=CC(=O)C(Br)=C2)cc1,0.945,27.7
O=C(NC1CCCCC1)C12CC3CCC(CC(C3)C1)C2,1.2*,7.2
O=C1NN(c2ccccc2)C(=O)/C1=C/c1cccn1-c1ccc([N+](=O)[O-])cc1,0.607*,29.9
Cc1cc(C)n2nc(-c3ccc(F)cc3)cc2n1,0.667*,20.7
COc1cc(CN2CCN(Cc3ccc(F)cc3)CC2)cc(OC)c1OC,0.988,-9.0
O=C1/C(=C\c2ccc(-c3ccccc3Cl)o2)SC(=S)N1Cc1ccccc1,1.03,1.3
CN(C)c1ccc(C(=O)N2CCN(c3ccccc3)CC2)cc1,0.965,-3.4
O=C1/C(=C/c2cccc([N+](=O)[O-])c2)SC(=S)N1C1CCS(=O)(=O)C1 (configuration not stated),0.348*,15.4
COc1cc([N+](=O)[O-])ccc1N1C(=O)C2C3C=CC(C4CC34)C2C1=O (configuration not stated),0.749*,8.7
COc1ccc(NC(=O)CSc2ncccn2)cc1,1.08,0.3
CC(NC(=O)c1ccc(C(=O)O)cc1C(=O)O)c1ccccc1 (configuration not stated),0.999,1.9
Cc1c(Cl)cccc1-c1ccc(C(=O)Nc2nccs2)o1,1.05,16.7
CN1CCN(C(=O)CCN2C(=O)/C(=C/c3cccs3)SC2=S)CC1,0.577*,0.3
Cc1ccc(OCCOCCOc2ccc(/C=c3\sc4nc5ccccc5n4c3=O)cc2)cc1,1.25*,9.1
Cc1ccc(C(=O)NC(NC(=S)Nc2cc(C)ccc2C)C(Cl)(Cl)Cl)cc1 (configuration not stated),0.635*,3.1
COc1ccc(C2C(=C(O)c3ccccc3)C(=O)C(=O)N2c2nc3ccccc3s2)c(OC)c1 (configuration not stated),0.916,5.9
O=C1NC(=S)N/C1=C\c1ccccc1,1.21*,16.3
C#Cc1cccc(NC(=O)c2cccc(N3C(=O)c4ccc(Oc5cccc([N+](=O)[O-])c5)cc4C3=O)c2)c1,1,2.8
CCOC(=O)c1c(-c2ccc(Br)cc2)csc1NC(=O)c1cccc([N+](=O)[O-])c1,1.19,5.8
Cc1ccc(C(=O)Nc2nc(-c3ccccc3)cs2)cc1[N+](=O)[O-],0.997,10.2
O=C(O/C(=C/c1nccn1Cc1ccc(Cl)cc1)c1ccccc1)c1ccccc1,1.22*,5.8
CCC1=NN(C(=O)c2cccc(C)c2O)C(O)(c2ccc(Br)cc2)C1 (configuration not stated),0.774*,-5.5
CCCCCCCCNS(=O)(=O)c1ccc([N+](=O)[O-])cc1,1.15,5.5
CCC1=NN2C(=N)/C(=C/c3ccc(OC(=O)c4ccc(Cl)cc4)c(OC)c3)C(=O)N=C2S1,1.02,14.6
O=C1/C(=C/c2ccc(Br)o2)SC(=S)N1c1ccccc1,0.64*,17.0
SMILES,Cy5 interf NS3h,HCV NS3h FP
COc1ccc(Cl)cc1NC(=O)CN1C(=O)c2ccccc2C1=O,1.01,8.0
CCOc1cccc(C(=O)Nc2c(C)ccc3nsnc23)c1,1.02,7.1
O=C1/C(=C/c2cccc3ccccc23)SC(=S)N1C1CCS(=O)(=O)C1 (configuration not stated),0.995,7.6
COc1ccc(CN2CCN(Cc3ccc(C)cc3)CC2)cc1OC,1.01,-8.7
CC(O)c1ccc(NC(=O)c2cnn3c2NC(c2cccs2)CC3C(F)(F)F)cc1 (configuration not stated),1.02,4.8
COc1cc(-c2noc(-c3ccc(F)cc3)n2)cc(OC)c1OC,1.02,-2.9
Cc1ccc(Br)cc1S(=O)(=O)N1CCN(C)CC1,0.858,5.1
Cc1cccn2c(=O)c(/C=C3\SC(=S)N(Cc4ccccc4)C3=O)c(NCCCn3ccnc3)nc12,0.591*,7.0
O=C(O/N=C(\c1ccccc1)c1ccncc1)c1ccc(Br)cc1,0.66*,24.9
COc1cccc(/C=C2\CC/C(=C\c3cccc(OC)c3OC)C2=O)c1OC,0.908,7.6
Cc1cc([N+](=O)[O-])ccc1-c1ccc(/C=C2/C(=O)NC(=S)N(c3ccc(Cl)cc3)C2=O)o1,1.15,5.7
CCOC(=O)c1c(NC(=O)c2cncc(Br)c2)sc(C)c1C,0.972,16.6
O=C(CC1S/C(=N/N=C\c2cccc(O)c2)NC1=O)Nc1ccc(Cl)c(Cl)c1 (configuration not stated),1.03,-3.2
CCOc1cccc(C(=O)Nc2nnc(-c3cccc(OCC)c3)s2)c1,1.06,-7.3
O=C(NCc1ccccc1)/C(NC(=O)c1ccccc1)=C1\c2ccccc2-c2ccc([N+](=O)[O-])cc21,1.03,3.7
Cc1ccc(N2C(=O)C3C4C=CC(O4)C3C2=O)c(C)c1 (configuration not stated),1.03,0.0
CCOC(=O)c1c(-c2ccccc2)oc2ccc(OC(=O)c3ccc([N+](=O)[O-])cc3)cc12,0.982,0.6
COc1ccc(NC(=O)CN(c2ccc(OC)cc2)S(C)(=O)=O)cc1,1.02,7.0
